The text below walks through data of PubChem BioAssay (Tox21).

Inconclusive results are not listed. Entries that show only a call come without a potency. Activity calls are given as the source filed them. The call rests on the fitted dose curve.
Potency means the concentration at half of the fitted maximal effect.

The assay is described as follows: qHTS assay to identify small molecule agonists of the hypoxia (HIF-1) signaling pathway - cell viability counter screen (AID 1224844). Further: nearly all actives have a fitted effect of over 50% in size. The settings on record: HRE-bla ME-180 viability, CellTiter-Glo luminescence, 17 h; series mostly up to 76.8 µM. The source says: National Center for Advancing Translational Sciences [NCATS]
NIH Chemical Genomics Center [NCGC]
U.S. Environmental Protection Agency [EPA]
National Institutes of Environmental Health Sciences [NIEHS]
National Toxicology Program [NTP]
U.S. Food and Drug Administration [FDA]
Hypoxia-inducible factor-1 (HIF-1) is the major hypoxia-regulated transcription factor that controls cellular responses to low oxygen concentration. HIF-1 is composed of two subunits: hypoxia responsive HIF-1-alpha and constitutively expressed HIF-1-beta, which is also known as aryl hydrocarbon receptor nuclear translocator. During hypoxic conditions, HIF-1-alpha heterodimerizes with HIF-1-beta and translocates into the nucleus where the HIF-1 complex binds to the hypoxia-response element (HRE) and activates expression of target genes such as VEGF (vascular endothelial growth factor). The HIF-1 pathway is essential to normal growth and development, and is involved in the pathophysiology of cancer, inflammation, and ischemia.
Using a beta-lactamase reporter-gene under control of the hypoxia response element, a cell-based assay [CellSensor(TM) HRE-bla ME-180 from Life Technologies, Carlsbad, CA] was used to measure hypoxia-induced signaling. Tox21 10K library compounds were measured for their ability to induce the reporter gene activity. The cytotoxicity of the Tox21 compound library against HRE-bla ME-180 cell line was tested in parallel by measuring cell viability using CellTiter-Glo assay (Promega, Madison, WI) in the same assay wells.
Tox21 Assay Protocol Summary:
HRE-bla ME-180 cells were dispensed at 2,000 cells per well in 6 uL of assay medium containing 0.5% dialyzed FBS into black wall/clear-bottom 1536-well plates using a Multidrop Combi (Thermo Scientific, Waltham, MA) dispenser. After the assay plates were incubated at 37C and 5% CO2 for 5 hrs, 23 nL of compounds dissolved in DMSO, positive controls or DMSO only was transferred to each well of the assay plate using a Pintool station (Kalypsys, San Diego, CA). The assay plates were incubated at 37C and 5% CO2 for 17 hrs. One uL of LiveBLAzerTM B/G FRET substrate (CCF4-AM) (Life Technologies) was added to each well using a Flying Reagent Dispenser (FRD, Aurora Discovery, San Diego, CA). After 2 hr incubation at room temperature, fluorescence intensity (405 nm excitation, 460 nm and 530 nm emissions) was measured using an Envision plate reader (PerkinElmer, Shelton, CT). For cytotoxicity, 4 ul/well of CellTiter-Glo reagent was added into the assay plates using an FRD. After 30 min incubation at room temperature, the luminescence intensity was measured using a ViewLux plate reader (PerkinElmer).
Turning to `O=C(NN1CCCC1)NS(=O)(=O)c1ccc(Cl)cc1`, the Potency entry was “inactive”.

Turning to `C1=Cc2ccccc2C1`, the Potency entry was “inactive”.

On to `CCN(CC)CCc1nc(-c2ccccc2)no1`, for which the Potency entry was “inactive”.

As to `CC(C)c1ccccc1C(C)C`, the Potency entry is “inactive”.

Turning to `CCN1CCC[C@H]1CNC(=O)c1c(OC)ccc(Br)c1OC`, the Potency result was “inactive”.

`Nc1cnn([C@@H]2O[C@H](CO)[C@@H](O)[C@H]2O)c(=O)n1`: the Potency entry was “inactive”.

Take `CCCCCCCCCCCCCCCCCBr`: the activity change, negative = cytotoxicity was 2.27% [at 15.8 µM] (inactive).

Regarding `CN1CCN(C2=Nc3cc(Cl)ccc3Nc3ccccc32)CC1`, the Potency result was “inactive”.

Consider `CC(C)(C)C1CCCCC1O` (stereo not given), for which the Potency entry is “inactive”.

In the case of `CCCCCCCCCC=O`, the Potency entry is “inactive”.

Turning to `CC(C)NCC(O)c1cc(O)cc(O)c1` (stereo not given), the Potency result is “inactive”.

In the case of `NCCCN(CCO)CCO`, the Potency result was “inactive”.

Consider `C=C(C)C(=O)OC(C)C`, for which the Potency entry is “inactive”.

`Cc1cccc(OCCOc2cccc(C)c2)c1`: the Potency entry is “inactive”.

With `COC(Cc1ccccc1)OC`, the Potency entry was “inactive”.

`CN1CCC(=C2c3ccccc3CCc3sccc32)CC1`: the Potency is 16.9 µM (active).

Consider `COc1ccc(C(C)=O)cc1`, for which the Potency entry is “inactive”.

For the compound `CCCc1ccccc1`, the Potency result was “inactive”.

`CCCCOC(O)CC` (stereo not given): the Potency result was “inactive”.

Consider `Cc1ccc2c(ccc3ccccc32)c1`, for which the Potency result was “inactive”.

Turning to `CCCCCOC(=O)COc1cc(N2C(=O)C3=C(CCCC3)C2=O)c(F)cc1Cl`, the Potency result was “inactive”.

On to `Cc1cc(NC(=O)C(=O)O)cc(C)c1Oc1ccc(O)c2c1CCC2`, for which the Potency result is “inactive”.

With `CCCCOc1cc(C(=O)OCCN(CC)CC)ccc1N`, the Potency result was “inactive”.

In the case of `CN(C)CC/C=C1\c2ccccc2COc2ccccc21`, the Potency result is “inactive”.

Regarding `N#Cc1c(F)cccc1F`, the Potency result is “inactive”.

As for `Oc1ccc(O)c2c(O)cccc12`, the Potency result is “inactive”.

Consider `CC(=O)Nc1ccc(/C=N/NC(N)=S)cc1`, for which the Potency entry is “inactive”.

With `CC(C)(C)c1ccc(OCC2CO2)cc1` (stereo not given), the Potency entry was “inactive”.

Regarding `CCOC(=O)CC(C)C`, the Potency entry was “inactive”.

For `O=C1c2cccc(O)c2C(=O)c2c(O)cc(CO)cc21`, the Potency result was “inactive”.

Take `NC[C@H]1O[C@H](O[C@H]2[C@H](O)[C@@H](O[C@H]3O[C@H](CO)[C@@H](O)[C@H](N)[C@H]3O)[C@H](N)C[C@@H]2N)[C@H](O)[C@@H](O)[C@@H]1O`: the activity change, negative = cytotoxicity is -8.41% [at 6.97 µM] (inactive).

Consider `CCOc1ccc2[nH]cc(C(=O)NCc3ccccc3)c(=O)c2n1`, for which the Potency entry is “inactive”.

On to `CCN(CC)CCOc1ccc2c(c1)C(=O)c1cc(OCCN(CC)CC)ccc1-2`, for which the Potency entry is “inactive”.

In the case of `CN(C)CCCNCCCN`, the Potency entry was “inactive”.

`CC(=O)N(CC(=O)N(C)C)c1ccccc1`: the Potency entry was “inactive”.

`CC(=O)/C=C/C1C(C)=CCCC1(C)C` (stereo not given): the Potency result is “inactive”.

As to `Cc1ccc(C(N)=O)cc1N`, the Potency entry was “inactive”.

Consider `C=C(C)C(=O)OCCN(C)C`, for which the Potency result is “inactive”.

For the compound `CN(C(=O)CCCOc1ccc2[nH]c(=O)ccc2c1)C1CCCCC1`, the Potency result is “inactive”.

Turning to `O=S(=O)(O)c1ccc(O)c2ncccc12`, the Potency entry is “inactive”.
